The assay relates to Toxoplasma gondii RH 2F1 tachyzoites (intracellular in HFF). Briefly: parasite survival relative to DMSO control; higher = less antiparasitic activity, active = 20 or less. The settings on record: 1 µM; 72 h. The method, boiled down: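 Toxoplasma gondii RH-2F1 tachyzoites expressing β-galactosidase (5 × 10^3 per well) were used to infect HFF cells at 5 × 10^3 cells/well in 96-well plates for 3 h in D2 medium. Cells then received compound at 1 μM for 72 h at 37°C in 5% CO2, were lysed for 15 min, and were given CPRG, with absorbance at 570 nm read after 30 min. Survival denotes this signal as a percentage of DMSO-treated infected controls. Each value reflects 2 or more biological replicates.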
As to `CCNC(=O)Nc1cn2c(-c3ncc(CC)cn3)cc(-c3cccnc3)cc2n1`, the parasite survival was 34.6% (inactive).

Consider `NC1(C(=O)O)CCP(=O)(O)CC1` (stereo not drawn), for which the parasite survival is 77.4% (inactive).

Consider `CC(N)C12CC3CC(CC(C3)C1)C2` (stereo not drawn), for which the parasite survival was 78.3% (inactive).

As to `CCNC(=O)Nc1cc(-c2ccccc2)c(-c2cncc(C(=O)O)c2)cn1`, the parasite survival was 33% (inactive).

Take `O=C(NC(=O)N1CCCc2ccccc21)c1cccc(Cl)c1`: the parasite survival was 28.3% (inactive).

On to `NCc1ccc(S(N)(=O)=O)cc1`, for which the parasite survival was 84.2% (inactive).

As to `CNc1nc(=O)[nH]cc1F`, the parasite survival is 60.5% (inactive).

`N[C@H]1CCC[C@H]1C(=O)O`: the parasite survival was 78.4% (inactive).

Regarding `COc1ccc(OCc2ccc(COc3c(Cl)cccc3Cl)cc2)c(Cl)c1`, the parasite survival was 72% (inactive).

Consider `O=c1cc(NCCCN[C@@H]2CCOc3c(Br)cc(Br)cc32)[nH]c2ccsc12`, for which the parasite survival is 30.7% (inactive).

As for `Cc1cc(Nc2ccc(F)cc2)nc(SCc2nc3ccccc3[nH]2)n1`, the parasite survival was 42.4% (inactive).

As for `O=C1NC(=O)C(Br)=C1Br`, the parasite survival is 35.2% (inactive).

For the compound `O=C(/C=C\n1cnc(-c2cc(C(F)(F)F)cc(C(F)(F)F)c2)n1)NNc1ccccn1`, the parasite survival was 4.89% (active).

Turning to `Cc1cccc(C)c1C(=O)Nc1nc(-c2ccccn2)cc2ccccc12`, the parasite survival was 4.42% (active).

With `CC(C)Nc1nc2cc(Cl)c(Cl)cc2n1[C@H]1O[C@@H](CO)[C@H](O)[C@@H]1O`, the parasite survival was 72% (inactive).

For `CCc1oc2ccccc2c1C(=O)c1ccc(O)cc1`, the parasite survival was 29.1% (inactive).

As to `COC(=O)Nc1nc2c(C)cccc2[nH]1`, the parasite survival was 36.4% (inactive).

For the compound `CCCNc1ccc(S(=O)(=O)Nc2cc(C)on2)cc1`, the parasite survival is 65.5% (inactive).

The values above are taken from the supplement of paper PMC10941209.
